Reference: PubChem BioAssay (NCI)
About 79,000 compounds went through this panel and 15% of them were active in at least one assay; those are over-represented in the sample as a whole. Values without a mark were called inactive. Calls of active or inactive are those of the source. No stated cut-off is given here; in the data, active means growth inhibition above about 70%; inactive means the rest.

Experiments:
[1] = NCI Yeast Anticancer Drug Screen. Data for the rad50 strain (AID 155);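 further: 0% = growth of vehicle-only cultures of the same strain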; conditions: S. cerevisiae rad50 strain growth inhibition; at 50.0 µM; hits give high values
Summary of the method: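 Genetically altered yeast (DNA repair pathway); compound treatment; growth inhibition vs vehicle ctrl.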

[2] = NCI Yeast Anticancer Drug Screen. Data for the mec2-1 strain (AID 157); conditions: S. cerevisiae mec2-1 strain, at 50.0 µM, hits give high values
Summary of the method: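 Compounds were applied to mec2-1 yeast cells. Their growth was then compared with that of vehicle-treated cultures to give growth inhibition.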

[3] = NCI Yeast Anticancer Drug Screen. Data for the sgs1 mgt1 strain (AID 161);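 further: 0% = growth of cultures given vehicle only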; conditions: S. cerevisiae sgs1 mgt1 strain, at 50.0 µM, hits give high values
Summary of the method: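 Growth of a repair-deficient yeast mutant was monitored after compound treatment and expressed as inhibition relative to vehicle-treated cultures.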

[4] = NCI Yeast Anticancer Drug Screen. Data for the cln2 rad14 strain (AID 165);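 further: 0% = growth equal to vehicle treated cultures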; conditions: S. cerevisiae cln2 rad14 strain, at 50.0 µM, hits give high values
Summary of the method: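 Strain: cln2 rad14 yeast, altered in cell cycle control and DNA damage repair. Read-out: growth inhibition vs vehicle.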

[5] = NCI Yeast Anticancer Drug Screen. Data for the bub3 strain (AID 167); conditions: S. cerevisiae bub3 mutant strain, at 50.0 µM, hits give high values
Summary of the method: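 Yeast carrying a defined mutation is treated with each compound, and growth is compared with that of vehicle-exposed cells to give inhibition.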

[6] = NCI Yeast Anticancer Drug Screen. Data for the mlh1 rad18 strain (AID 175); conditions: S. cerevisiae mlh1 rad18 strain growth inhibition; at 50.0 µM; hits give high values
Summary of the method: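 A repair-deficient yeast strain is exposed to test compound, and growth is scored relative to vehicle-treated controls.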

Compound | growth inhibition [1] | growth inhibition [2] | growth inhibition [3] | growth inhibition [4] | growth inhibition [5] [%] | growth inhibition [6]
Cc1cc(CC(=S)[S-])[n+](C)c(CC(=S)S)c1 | 12.2% | 8.05% | -14.1% | 3.75% | -1.55 | 19.8%
C=C1CC[C@H]2C(C)=CC[C@@H]3[C@H](OC(=O)[C@H]3COC)[C@@H]12 | 3.6% | -39% | -11.5% | 5.4% | -18.6 | -11.4%
COc1cc(OC)c(NC(=O)C(Cl)(Cl)Cl)cc1Cl | 4% | 42% | 5.9% | -17.4% | 30.9 | 27.4%
O=C(c1ccccc1)C1CC2C=CC1C2 (centres undefined) | 4.3% | -8.25% | 2.4% | 36.9% | -0.7 | 17.2%
Nc1nc(Cl)cc(Nc2ccc3c(c2)CCC3)n1 | 15.2% | 6.8% | 26.5% | 19.1% | 23.6 | -20.4%
CCC(C#N)C1=CCCCCC1 (centres undefined) | 31.8% | 3.75% | 19.4% | 11.7% | 4.6 | 20.6%
CC1c2nc(N)nc(N)c2CN1C(=O)c1ccccc1 (centres undefined) | 3.25% | -5.7% | -18.9% | -13.6% | -8.85 | -0.85%
Sc1ccc2ccccc2c1 | 12.4% | 9.15% | -23.3% | -38.4% | -17.1 | -30.4%
ClC(Cl)(Cl)c1ccc(C2OCCO2)cc1 | -17.8% | -6.8% | -7.85% | -26.6% | -22 | -0.3%
COc1ccc(C2(C(=O)O)CC(C)=C(C)CC2C(=O)O)cc1 (centres undefined) | -1.45% | -9.05% | -5.25% | 0.6% | -11.7 | 7%
CC1CC(=O)Nc2ncccc2N1 (centres undefined) | 5.75% | -4.2% | 4.2% | -28.6% | 8.05 | -9.45%
CCCCCC#CC1OC1(C)C (centres undefined) | -2.1% | -8.05% | -2.8% | -27% | 5.95 | -12.2%
Clc1c(Cl)c2ccccc2c2ccccc12 | 10.1% | -8.4% | 11.3% | 8.85% | 32.5 | 4.85%
CCOC(=O)Nc1nc2ccccc2n1CN1CCN(c2ccccc2)CC1 | 8.4% | 7.75% | -8.7% | 21.3% | 45.3 | 16.9%
CC(C)(C)c1cc(-c2cc(C(C)(C)C)[nH]n2)n[nH]1 | 12.8% | 4% | 12.7% | 9.05% | 14.2 | 10.3%
Cc1ccc(S(=O)(=O)Nc2ccccc2)cc1 | 18% | -27.9% | 21% | -20.2% | 3.8 | 37.3%
COC1OCCCO1 | -12.6% | 11.6% | -6.45% | -6.75% | -0.1 | -12.5%
CC1(C)N=C(N)NC(Nc2ccccc2)=N1 | -0.2% | -6.5% | -27.6% | -26.9% | -10.8 | -0.05%
Nc1cccc(Oc2ccc([N+](=O)[O-])cc2)c1 | 16.9% | 25% | 28.3% | 17.2% | 32.5 | 24.7%
CC[n+]1ccccc1Br | 19.2% | 18.6% | 10.1% | -7.4% | 6.05 | 18.6%

Compound | growth inhibition [1] | growth inhibition [2] | growth inhibition [3] | growth inhibition [4] | growth inhibition [5] [%] | growth inhibition [6]
CC1(C2(C)Nc3ccccc3O2)Nc2ccccc2O1 (centres undefined) | 10.2% | 8.35% | 9.95% | -36.8% | 3.65 | 9.05%
CSc1nnn(C(C)(C)C)n1 | 5.35% | 6% | -3.5% | -15.9% | -8.75 | 8.8%
CC1(C)COC(c2ccc(CC(Cc3ccc(C4(C(C)(C)C)OCC(C)(C)CO4)cc3)C(=O)O)cc2)(C(C)(C)C)OC1 | -7.25% | -19.8% | 3.1% | 5.15% | 3.8 | 5.35%
N#CCC(=O)O | -0.2% | 6.5% | -4.3% | 2.05% | -3.2 | -9%
CCOC(=O)CC(=O)c1sc(SC)c(C#N)c1N | -8% | -9.6% | -10.2% | -2% | 1.6 | 1.6%
CCCCC(=O)C(CC)(c1ccccc1)N(C)C (centres undefined) | -11.7% | -31.1% | -9.4% | -21.2% | -2.35 | -17.9%
CCOc1c(N=Nc2ccc(Cl)cc2)c(C)nn1C(N)=S | -19.2% | 16.2% | 12.2% | -12.6% | 36.4 | 44.5%
CCCCc1ccc(O)c(CN(CC)CC)c1 | 10.8% | -8.2% | -11.6% | -23.6% | -6.8 | -2.9%
CCOc1ccc2nc(NC(=O)C(=O)C(C(=O)c3ccccc3F)C3OC(=O)c4ccccc43)sc2c1 (centres undefined) | 10.9% | 9% | 2.65% | 22.6% | -1.2 | 7%
CCOC(=O)n1ccnc1 | -6.4% | -5.45% | 1.5% | 8% | 9.05 | -2.95%
O=C(N/N=C\c1ccc2c(c1)CCC2)c1cccc2ccccc12 | -5.9% | 1.35% | -11.9% | -6.1% | 10.2 | -2.9%
Cc1ccc([N+](=O)[O-])cc1NC(=O)NCCCl | -11.1% | 4.55% | 5.5% | -1% | -11.1 | -9.05%
CCOC(=O)c1c(N)sc2c1C(C(=O)OCC)CCC2 (centres undefined) | -28.3% | -10.7% | 3.95% | -24.1% | 19.4 | -11.7%
O=[N+]([O-])c1cc2c(cc1O)[nH]c1cccc([N+](=O)[O-])c12 | -2.25% | -11.4% | -42.5% | 21.1% | -15.8 | -22.6%
Cc1cc(C)c(S(=O)(=O)c2cccs2)c(C)c1 | -7% | -10.2% | -8.25% | -6.45% | 5.25 | -2.8%
Clc1cc(Cl)c2ncccc2c1 | 4.05% | 17.9% | 3.3% | -30.2% | 17.8 | 11.8%
Cn1c2ccccc2c(=O)c2c(O)cc3c(c21)CC(C1(C)CO1)O3 (centres undefined) | 86.2% (active) | 79.6% (active) | 72% (active) | 80.7% (active) | 42.5 | 83.1% (active)
COC(=O)C1c2ccccc2CC(=O)N1NC(C)=O (centres undefined) | 15.6% | 1.65% | -19.4% | 9.65% | 5.3 | 10.4%
O=C(CN(c1ccc(S(=O)(=O)O)cc1)c1ccc(S(=O)(=O)O)cc1)Nn1cnc2ccc(S(=O)(=O)N(c3ccc(S(=O)(=O)O)cc3)c3ccc(S(=O)(=O)O)cc3)cc2c1=O | 29.1% | 6.15% | 31.2% | 19.2% | 26 | 34.1%
